Records with an inconclusive call do not appear. Unmarked numbers belong to inactive results. Active and inactive are the calls of the source. The call rests on the fitted dose curve.
Experiment: Cytotoxicity counterscreen for inhibitors of SARS-CoV-2 cell entry (AID 1645845); further: nearly all actives have a fitted effect of over 50% in size
Details: cell viability (SARS-CoV-2 entry assay cells); series mostly up to 57.1 µM; activity change, negative = cytotoxicity: at the top concentration
Procedure, shortened: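 Expi293F/hACE2 cells seeded overnight; cpd pin-transferred in DMSO, 1 h preincubation, + media, 48 h 37 C 5% CO2; ATPLite 1step luminescence; normalized to cells and no cells.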
On the % scale 0 is the no-effect control and ±100 the full control effect; potency means the concentration at half of the fitted maximal effect.

Row | Compound | activity change, negative = cytotoxicity | outcome | Potency
1 | NC(=O)c1cnc2[nH]ccc2c1NC1C2CC3C[C@H]1CC(O)(C3)C2 (stereo partly drawn) | -11% |  | 
2 | C=C1CCC2[C@](C)(CO)C(O)CC[C@]2(C)C1C/C=C1/C(=O)OCC1O (stereo partly drawn) | -21% |  | 
3 | Cn1ncc(Cl)c1-c1cc(C(=O)N[C@H](CN)Cc2cccc(F)c2)sc1Cl | -1.09% |  | 
4 | CN1C(=O)c2sccc2N(C)c2nc(Nc3ccc(S(N)(=O)=O)cc3)ncc21 | -18.7% |  | 
5 | COc1ccc(-n2c(SCCCN3C(=O)c4cccc5cccc(c45)C3=O)nnc2-c2ccncc2)cc1 | -2.21% |  | 
6 | NC(=S)N/N=C/c1ncccc1N | 0.116% |  | 
7 | Fc1ccc(-c2nc(-c3ccccc3F)[nH]c2-c2ccncc2)cc1 | -6.97% |  | 
8 | CC[C@H]1OC(=O)[C@H](C)C(=O)[C@H](C)[C@@H](O[C@H]2O[C@H](C)C[C@H](N(C)C)[C@H]2O)[C@](C)(OC)C[C@@H](C)C(=O)[C@H](C)[C@H]2N(CCCCn3cnc(-c4cccnc4)c3)C(=O)O[C@]12C |  | inactive | 
9 | C[C@@H]1CCN(C(=O)N2CCCC2)C[C@@H]1N(C)c1ncnc2[nH]ccc12 |  | inactive | 
10 | CCCCCCCCCCCCCCCCOCCCOP(=O)(O)COC(CO)Cn1ccc(N)nc1=O (stereo not drawn) | -8.34% |  | 
11 | CC(=O)Nc1ccc(C(=O)NC(C)(C)C)cc1 | -3.09% |  | 
12 | O=C(Nc1ccc(-c2ccnc(Nc3ccc(N4CCOCC4)cc3)n2)cc1)C1CCCN1 (stereo not drawn) | 0.0784% |  | 
13 | COc1cc(=C2C=c3ccccc3=N2)[nH]/c1=C/c1[nH]c(C)cc1C |  |  | 10 µM (active)
14 | CN(C)c1cc(NC(=O)CNC(C)(C)C)c(O)c2c1C[C@H]1C[C@H]3[C@H](N(C)C)C(=O)C(C(N)=O)=C(O)[C@]3(O)C(=O)C1=C2O | -0.326% |  | 
15 | Cn1cc(/C=C/C(=O)c2cccc(F)c2)cc1/C=C/C(=O)NO |  | inactive | 
16 | C[C@@H]1COCCN1c1cc(=O)n2c(n1)N(Cc1cncc(Cl)c1)[C@H](C(F)(F)F)CC2 | 0.894% |  | 
17 | C=C1C(=O)O[C@H]2C[C@H](C)C(/C=C/C(C)=O)=CC[C@H]12 |  |  | 31.6 µM (active)
18 | CN1CCN(c2ccc(Nc3ncc4cc(C#N)c(=O)n(C5CCCC5)c4n3)cc2)CC1 |  | inactive | 
19 | CS(=O)(=O)c1ccc([C@@H](CC2CCCC2)C(=O)Nc2nccs2)cc1 | -17.5% |  | 

Row | Compound | activity change, negative = cytotoxicity | outcome | Potency
20 | Cn1cncc1C(N)(c1ccc(Cl)cc1)c1ccc2c(c1)c(-c1cccc(Cl)c1)cc(=O)n2C (stereo not drawn) |  |  | 8.91 µM (active)
21 | COc1cc(N2CCC(N3CCN(C)CC3)CC2)ccc1Nc1ncnc(Nc2ccccc2S(=O)(=O)C(C)C)n1 | -5.36% |  | 
22 | Cc1[nH]c(/C=C2\C(=O)Nc3ccccc32)c(C)c1CCC(=O)O |  | inactive | 
23 | CNS(=O)(=O)Nc1nccc(Cc2c(C)c3ccc(Oc4ncccn4)cc3oc2=O)c1F |  |  | 14.1 µM (active)
24 | COc1ccc(CNC(=O)c2cc(-c3cncc(Cl)c3)cnc2-c2ccccn2)nc1OC |  | inactive | 
25 | C=C1C(=O)OC2/C=C(/C)CC/C=C(/C)CCC12 (stereo not drawn) | 1.64% |  | 
26 | CC1(C)OCCn2c1nc1c(N3CCOCC3)nc(-c3cnc(N)nc3)nc12 | -15.8% |  | 
27 | Cc1[nH]c(/C=C2\C(=O)Nc3ccc(F)cc32)c(C)c1C(=O)NC[C@H](O)CN1CCOCC1 | -7.38% |  | 
28 | CC[C@H](NC(=O)[C@H](C)NC)C(=O)N1C[C@@H](O)C[C@H]1Cc1c(-c2[nH]c3cc(F)ccc3c2C[C@@H]2C[C@H](O)CN2C(=O)[C@H](CC)NC(=O)[C@H](C)NC)[nH]c2cc(F)ccc12 | -22.9% |  | 
29 | CO[C@H]1/C=C/O[C@@]2(C)Oc3c(C)c(O)c4c(O)c(c(/C=N\N5CCN(C6CCCC6)CC5)c(O)c4c3C2=O)NC(=O)/C(C)=C\C=C\[C@H](C)[C@H](O)[C@@H](C)[C@@H](O)[C@@H](C)[C@H](OC(C)=O)[C@@H]1C | -17.9% |  | 
30 | CNC(=O)[C@@H](NC(=O)[C@H](CC(C)C)[C@H](O)C(=O)NO)C(C)(C)C |  | inactive | 
31 | NS(=O)(=O)c1ccc(NC(=S)N2CCN(C/C=C/c3ccccc3)CC2)cc1 | -24.4% |  | 
32 | O=C(Nc1cccc(C(F)(F)F)c1)c1cccc2cc(Oc3cc(CO)ncn3)ccc12 |  | inactive | 
33 | CNC(=O)[C@H](Cc1c[nH]c2ccccc12)NC(=O)[C@@H](CC(=O)NO)CC(C)C |  | inactive | 
34 | COc1cc2c(cc1OC(C)C)[C@H](c1ccc(Cl)cc1)N(c1ccc(N(C)CC3CCC(N4CCN(C)C(=O)C4)CC3)cc1)C(=O)C2 (stereo partly drawn) |  | inactive | 
35 | Cc1cc(C(=O)Nc2cc(Oc3ccc4nc(NC(=O)C5CC5)cn4n3)ccc2C)n(C)n1 | -27.6% |  | 
36 | COc1cc(N2CCN(C)CC2)ccc1Nc1ncc2c(n1)N(C)c1ccccc1C(=O)N2 |  | inactive | 
37 | Cc1cc(Nc2cc(N)ncn2)c(=O)n2c1C(=O)NC21CCCCC1 |  | inactive [at 27.1 µM] | 
38 | COCC(=O)NC/C=C/c1ccc2ncnc(Nc3ccc(Oc4ccc(C)nc4)c(C)c3)c2c1 | -11.9% |  | 
